The list is not random: actives were taken first. Their share in the collection is about 2.2%.
EBV LMP1 NFkB – reduces LMP1-driven NF-kappaB luciferase signal; LMP1-induced NF-kappaB luciferase reporter cells, luminescence; inhibition, % at 12.5 µM; 350,000 tested, 0.69% active; in the data active means inhibition above about 41%;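 further: 0% = neutral control wells and 100% = reference inhibitor control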
PAX8 reporter – inhibitors of PAX8 transcriptional activity in RMG-I cells; RMG-I TPO-luciferase reporter, SteadyGlo, 24 h; inhibition, % at 12.6 µM; 360,000 tested, 1.2% active; AID 652154;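 active means mean replicate inhibition at least 60% with every replicate also reaching 60%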;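 further: luciferase light reporting Pax8 driven TPO promoter activity; plate controls were median of neutral control wells for no effect and mitoxantrone controls for full effect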
EWS-Fli block – inhibitors of EWS/Fli oncoprotein transcriptional activity; A673 NR0B1-luciferase reporter, viability-normalised; inhibition, % at 12.6 µM; 350,000 tested, 0.67% active; AID 651661;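 active means mean inhibition of at least 50% after viability correction, with every replicate also passing that limit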;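 further: firefly luciferase signal divided by Alamar Blue viability fluorescence both relative to DMSO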
TRPM1 prom inh – reduces MITF-dependent TRPM1 promoter luciferase signal | SK-MEL-5 TRPM1 promoter luciferase, 24 h | inhibition, % at 12.5 µM | 330,000 tested, 0.83% active | AID 488899;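 active means mean inhibition across replicates of 60% or more, whatever share of single replicates reaches that level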
LGR2 inh – inhibitors of bursicon-induced Drosophila LGR2 receptor cAMP signaling. inhibition, % at 9.99 µM. HEK293 LGR2, CRE-luciferase, bursicon-stimulated, 4 h. AID 720647. 380,000 tested, 0.35% active;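 active means drop in luminescence signal, shown as inhibition above about 50% in the replicate tests, limit read from the data, passing the limit was not always enough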;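 further: agonist challenge used bursicon conditioned medium at about half maximal strength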
Shn3 3UTR inh – inhibitors of Schnurri-3 3'UTR reporter in osteoblasts; Clone20 osteoblast Shn3 3'UTR firefly luciferase, 24 h; inhibition, % at 12.5 µM; 360,000 tested, 0.52% active; AID 588674;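 active means mean inhibition of at least 75% with every replicate also reaching 75%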;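 further: 0% = median of neutral control wells and 100% = pilot-screen positive control compound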
Numbers without * were called inactive; ? = inconclusive; · = no result given.

SMILES	EBV LMP1 NFkB	PAX8 reporter	EWS-Fli block	TRPM1 prom inh	LGR2 inh	Shn3 3UTR inh
C[C@@H]1CCCCO[C@@H](CN(C)Cc2ccc(C(F)(F)F)cc2)[C@@H](C)CN([C@@H](C)CO)C(=O)c2cc(NC(=O)Nc3ccccc3)ccc2O1	·	58	1	·	4	·
N#Cc1c(Nc2ccccc2)sc(C(=O)c2ccc(F)cc2)c1N	43*	32	·	6	-12	22
Cc1cc(N)nc(=O)n1C1CC(O)C(CO)O1 (configuration not stated)	87*	-11	-9	15	-8	-15
Cc1ccc(C(C)C)c(OCc2ccc(C(=O)N/N=C/c3ccc(O)c(O)c3)cc2)c1	-40	-2	·	28	-70	51
O=C(Nc1nc(-c2ccccn2)cs1)c1ccc(Cl)s1	73*	38	3	55	-9	90*
O=S(=O)(c1cc(F)ccc1F)N1CCN(c2ccccn2)CC1	2	-4	-5	0	9	-6
Cc1noc(C)c1NC(=O)N[C@@H]1C=C[C@@H](CC(=O)NCCCN(C)C)O[C@@H]1CO	·	·	·	·	7	·
C[C@H](CO)N1C[C@H](C)[C@H](CN(C)Cc2ccc(C(=O)Nc3ccccc3N)cc2)Oc2ccc(NC(=O)NC3CCCCC3)cc2CC1=O	·	-9	-4	·	-31	·
CCSc1nnc(NC(=O)C(C)C)s1	-1	-21	-9	7	-11	-11
O=C(C[C@H]1CC[C@@H]2[C@H](COC[C@H](O)CN2C(=O)c2ccc(F)cc2)O1)Nc1ccc(-c2ccccc2)cc1	·	26	-15	·	-4	·
COc1ccc(NC(=O)N(C)C[C@H]2OCCCC[C@H](C)Oc3ccc(NS(=O)(=O)c4c(C)noc4C)cc3C(=O)N([C@H](C)CO)C[C@@H]2C)cc1	·	13	8	·	16	·
CCOC(=O)c1ccc(Nc2ncnc3c2cnn3C)cc1	-23	·	·	-31	1	7
O=C(C[C@@H]1C[C@H]2c3cc(NC(=O)Nc4ccc(C(F)(F)F)cc4)ccc3O[C@H]2[C@H](CO)O1)NCc1ccc(Cl)cc1	·	94*	23	·	19	·
O=C(C[C@@H]1CC[C@H]2[C@@H](COC[C@@H](O)CN2Cc2cccc(F)c2)O1)NCC1CCCCC1	·	107*	0	·	2	·
CCc1ccc(C2=NN(CCC(=O)NC(C)c3ccc4c(c3)OCCO4)C(=O)CC2)cc1 (configuration not stated)	0	14	3	6	1	9
COc1ccccc1NC(=O)N[C@@H]1CC[C@H](CCNS(=O)(=O)c2ccccc2)O[C@H]1CO	·	10	1	·	17	·
N/C(=N\N=Cc1ccc2c(c1)OCO2)NN=Cc1ccc2c(c1)OCO2	-15	24	12	66*	-27	-8
COc1ccccc1NC(=O)C(=O)N/N=C(\C)CC(=O)Nc1ccccc1C(F)(F)F	47*	-9	-13	-15	11	-10
Cc1ccccc1CN1CC2=C(CCN(Cc3ccccc3)C2=O)N2CCN=C12	·	32	48	·	1	81*
Nc1ccc(-c2nc3ccc(N)cc3[nH]2)cc1	-4	45	2	4	-39	-30
CC(C)OCCCNC(=O)C1CCC(CNS(=O)(=O)c2ccccc2)CC1 (configuration not stated)	67*	-9	-4	-7	14	5
COc1ccc(NC(=O)N(C)C[C@H]2OCCCC[C@H](C)Oc3ccc(NC(=O)CCC(F)(F)F)cc3C(=O)N([C@H](C)CO)C[C@@H]2C)cc1	·	-13	1	·	2	·
Cc1cc2ncc(-c3ncc(C(F)(F)F)cc3Cl)cn2n1	37	·	54*	-7	·	-27
C[N+](C)(C)CCC(=O)N1C/C(=C/c2ccccc2)C(=O)/C(=C\c2ccccc2)C1	-42	-30	58*	3	9	9
C[C@@H]1CN([C@@H](C)CO)C(=O)Cc2cc(NC(=O)c3ccncc3)ccc2O[C@H]1CN(C)Cc1ccc(C(=O)Nc2ccccc2N)cc1	·	-23	28	·	4	·
SMILES	EBV LMP1 NFkB	PAX8 reporter	EWS-Fli block	TRPM1 prom inh	LGR2 inh	Shn3 3UTR inh
C[C@@H]1CN([C@H](C)CO)C(=O)c2cc(NS(=O)(=O)c3ccc(F)cc3)ccc2O[C@@H](C)CCCCO[C@H]1CN(C)Cc1ccc(C(F)(F)F)cc1	·	114*	65*	·	15	·
S=C(NN=C1C2CC3CC(C2)CC1C3)Nc1ccccc1	65*	·	·	-16	·	37
CCN1CCc2c(sc(NC(=O)c3ccc(S(=O)(=O)N4CCCC4)cc3)c2C(=O)NC)C1	-11	12	4	74*	-15	8
CC1CCN(CC2C(=O)O[C@@H]3C[C@@]4(C)CCC[C@H](C)C4=C[C@H]23)CC(C)(C)C1 (some centres not stated)	9	?	2	74*	39	-7
C[C@H](CO)N1C[C@H](C)[C@@H](CN(C)Cc2ccccc2)Oc2ccc(NS(C)(=O)=O)cc2CC1=O	·	-17	-7	·	-15	·
CC(/C=N\NC(=O)Cn1c(C)nc2ccccc21)=C\c1ccccc1	30	10	·	2	·	85*
COc1ccc2c3c([nH]c2c1)[C@@H](CO)N(C(=O)c1ccccc1)CC31CCN(C)CC1	·	·	0	·	-23	·
CC(C)C(=O)NC(c1cccc([N+](=O)[O-])c1)c1c(O)ccc2ccccc12 (configuration not stated)	-23	-21	-24	-33	-18	-26
C[C@@H]1CN([C@H](C)CO)S(=O)(=O)c2ccc(C#Cc3ccc(F)cc3)cc2O[C@H]1CN(C)C(=O)CN(C)C	·	·	73*	·	9	·
C[C@@H]1CCCCO[C@H](CN(C)C(=O)Nc2ccc(F)cc2)[C@H](C)CN([C@H](C)CO)C(=O)c2cc(NS(=O)(=O)c3ccccc3)ccc2O1	·	9	4	·	-4	·
CCCCNC(=O)/C(=C/c1ccccc1)NC(C)=O	8	139*	-5	0	·	19
CCSC1(SCC)N=C(N)C2(C#N)C(c3ccc(F)cc3)C12C#N (configuration not stated)	-13	·	·	82*	·	31
CCOc1ccc(-n2c(SCC(=O)NCc3ccco3)nc3c(c2=O)SCC3)cc1	-1	6	·	18	·	0
CNC(=O)C[C@H]1CC[C@@H]2[C@@H](COc3ccc(NC(=O)c4ccccc4OC)cc3C(=O)N2C)O1	·	-15	-3	·	10	·
CC(C)(C)NC(=S)N1CCC(C(=O)c2ccc(Cl)cc2)CC1	42*	-22	-6	-4	-3	-4
COc1ccc(N(C)C(=O)c2ccc3snnc3c2)cc1	-5	·	-2	·	-10	87*
C(=C\c1ccccc1)/C=N/N1CCN(c2ccccn2)CC1	85*	·	·	-82	·	-37
CC(=O)N(C)C[C@@H]1Oc2cc(C3=CCCCC3)ccc2S(=O)(=O)N([C@H](C)CO)C[C@@H]1C	·	·	-13	·	18	·
Nc1ccc2nc(-c3ccc(Cl)cc3)[nH]c2c1	2	80*	-57	-61	-76	-89
COC(=O)[C@@H]1Cc2c([nH]c3ccccc23)C(C)(C)N1C(=O)CCl	-1	112*	58*	28	19	-24
CS(=O)(=O)Nc1ccc2c(c1)[C@@H]1C[C@H](CC(=O)NCc3ccc(-c4ccccc4)cc3)O[C@@H](CO)[C@@H]1O2	·	26	26	·	14	·

Compound activity from PubChem.
